Screens as filed in PubChem.
An excerpt weighted towards active compounds, which were near 3.6% of everything screened.
APOBEC3G inh – inhibitors of human APOBEC3G DNA deaminase; 330,000 compounds, 0.28% hits; inhibition, % at 20 µM; recombinant A3G, ssDNA deamination FAM/TAMRA fluorescence; AID 493012; Q9HC16;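 active = inhibition of at least 40% at 20 µM, with no more than 30% in the related APOBEC3A deaminase screen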;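 note: plate controls were DMSO wells with A3G for no effect and wells lacking A3G enzyme for full effect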
Target sequence (Q9HC16 whole entry, looked up): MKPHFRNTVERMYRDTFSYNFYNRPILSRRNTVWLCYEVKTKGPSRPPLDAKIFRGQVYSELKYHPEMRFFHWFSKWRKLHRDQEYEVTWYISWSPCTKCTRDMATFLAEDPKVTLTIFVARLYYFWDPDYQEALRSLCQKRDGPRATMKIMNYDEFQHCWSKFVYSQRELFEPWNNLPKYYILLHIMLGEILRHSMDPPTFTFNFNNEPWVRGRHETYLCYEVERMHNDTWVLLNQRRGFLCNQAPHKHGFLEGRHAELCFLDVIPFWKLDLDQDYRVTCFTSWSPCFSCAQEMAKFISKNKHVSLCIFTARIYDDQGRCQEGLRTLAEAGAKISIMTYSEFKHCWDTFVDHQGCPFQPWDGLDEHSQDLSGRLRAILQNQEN
Wnt bcat act – activates Wnt/beta-catenin signaling in a reporter cell assay. activator, plate reader. activation, % at 9.35 µM. 300,000 compounds, 1.2% hits; in the data active = activation above about 30%, passing the limit was not always enough; inconclusive = no clear call, values can overlap the other calls;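 note: 0% = neutral control wells and 100% = positive control wells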
PHOSPHO1 block – inhibitors of human PHOSPHO1 phosphatase. 290,000 compounds, 1.1% hits. inhibition, % at 13.3 µM. Q8TCT1. recombinant PHOSPHO1, absorbance phosphatase assay; in the data active = inhibition above about 60%
A3A deaminase – human APOBEC3A DNA deaminase inhibition; inhibition, % at 20 µM; recombinant A3A, FAM/TAMRA ssDNA deamination fluorescence; P31941; 330,000 compounds, 0.41% hits;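 active = at least 40% inhibition at 20 µM here, with at most 30% in a related deaminase screen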;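 note: plate controls were A3A with DMSO for no effect and wells lacking A3A enzyme for full effect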
Target sequence (P31941 whole entry, looked up): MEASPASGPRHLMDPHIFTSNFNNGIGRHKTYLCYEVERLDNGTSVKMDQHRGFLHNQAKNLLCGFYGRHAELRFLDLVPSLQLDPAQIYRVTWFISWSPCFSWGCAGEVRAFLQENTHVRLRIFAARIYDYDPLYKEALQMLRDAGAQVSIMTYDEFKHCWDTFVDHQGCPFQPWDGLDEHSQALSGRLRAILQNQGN
MITF TRPM1 HTS – increases MITF-driven TRPM1 promoter luciferase signal; 300,000 compounds, 0.75% hits; SK-MEL-5 TRPM1-promoter luciferase, 24 h; % of positive control, neutral wells = 0; activation, % at 12.5 µM;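 active = mean activation of at least 80% with every replicate also reaching 80%; inconclusive = mean reaches 80% but some replicate falls short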;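 note: 0% = neutral control wells and 100% = parthenolide positive control wells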
esBAF inh – inhibitors of esBAF chromatin remodeling in mouse ES cells; reporter increase, % at 12.5 µM; Bmi1-luciferase knock-in reporter, 24 h; 100% = twice the neutral-well signal; 350,000 compounds, 2% hits; in the data active = activation above about 40%; inconclusive = no clear call, values can overlap the other calls;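 note: 0% = median of the plate's neutral control wells and 100% = double that signal; a rise in the Bmi1 reporter signal indicates esBAF inhibition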
esBAF Ring1 qPCR – de-represses Ring1 in mouse ESCs, confirming esBAF inhibition | fold change at 33 µM | mouse ESC E14, Ring1 mRNA RT-qPCR fold change | shares compounds with esBAF inh | 550 tested, under 10 active | AID 743176;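 active = Ring1 gene expression raised more than 2-fold over untreated cells in both replicates at either tested dose; inconclusive = only one replicate above 2-fold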;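 note: Ring1 transcript normalised to actin housekeeping signal by TaqMan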
esBAF Fgf4 qPCR – esBAF inhibition confirmed by Fgf4 repression; shares compounds with esBAF inh; mouse ESC E14, Fgf4 mRNA qPCR fold change; hits give low values; Fgf4 expression fold change at 33 µM; 550 compounds, 4% hits; AID 743177;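 active = Fgf4 expression under 0.8 fold of control in both repeat measurements at one or both tested doses; inconclusive = under 0.8 fold in just a single repeat measurement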;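 note: Fgf4 transcript normalised to actin in duplex TaqMan qPCR; cells exposed to compound for 24 h before lysis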
Bmi1 derepress – de-represses Bmi1 in mouse ESCs, confirming esBAF inhibition; shares compounds with esBAF inh; mouse ESE14 ES cells, Bmi1 mRNA qPCR fold; hits give high values; fold change at 33 µM; 550 tested, under 10 active; AID 743180;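 active = Bmi1 expression fold change above 6 at either tested concentration, seen in replicate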;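 note: higher fold means more Bmi1 de-repression and stronger esBAF inhibition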
A549 tox SP – cytotoxicity in A549 cells | cell viability change % (negative = cytotoxic), % at 25 µM, hits read low | shares compounds with esBAF inh | 550 tested, under 10 active | plate reader; call rule not given here
HepG2 cytotox SP – HepG2 cell cytotoxicity at single point; plate reader; hits give low values; 550 compounds, 4% hits; shares compounds with esBAF inh; activity change, negative = inhibition, % at 25 µM; in the data active = activity change below about -50%
HEK293 tox SP – kills or reduces viability of HEK293 cells; shares compounds with esBAF inh; HEK293 cytotoxicity, plate reader; activity change, negative = inhibition, % at 25 µM, hits read low; 550 compounds, 3% hits; in the data active = activity change below about -38%, passing the limit was not always enough
The depositor's hits bear a star; ? = inconclusive; . = not tested or not shown.

SMILES	APOBEC3G inh	Wnt bcat act	PHOSPHO1 block	A3A deaminase	MITF TRPM1 HTS	esBAF inh	esBAF Ring1 qPCR	esBAF Fgf4 qPCR	Bmi1 derepress	A549 tox SP	HepG2 cytotox SP	HEK293 tox SP
CCN1C(=O)C(=CC=CN(C)c2ccccc2)SC1=S	.	7	.	.	.	84*	1.1	0.93	1.5	-19	-8	-10
CC(C)c1ccc(NC(=O)c2ccc3snnc3c2)cc1	-5	19	25	-2	76	72*	1.2	0.94	1.8	-3	11	-5
Cc1ccc(NC(=O)Nc2ccc(F)c(Cl)c2)cc1	-5	47*	42	-6	65	64*	0.94	1.3	1.5	-9	-18	-33
CC1CCN(C(=O)CCc2nnc(-c3ccccc3)o2)CC1	0	?	20	2	24	74*	0.94	0.94	1.3	-3	-10	-6
COc1ccc(-c2ccc3oc(-c4ccsc4)cc(=O)c3c2)cn1	-7	48*	.	-4	138*	68*	1.4	0.94	1.5	-1	-22	-2
CC(=Nc1ccccc1O)c1sc2ccccc2c1O	1	86*	12	5	49	83*	0.81	1.1	2.2	-10	-9	1
O=C(Nc1nc2ccc(Cl)cc2s1)c1cccc(N2C(=O)CCC2=O)c1	-2	?	.	8	52	67*	1.7	1	1.3	-12	11	0
CS(=O)(=O)c1ccccc1C(=O)Nc1ccc(-c2nc3ccccc3[nH]2)cc1	-1	18	15	-4	64	58*	1.2	1.4	2	-3	-18	6
CCCNC(=O)Nc1ccc2c(c1)C(=O)N(C)[C@@H]1CC[C@@H](CC(=O)NC3CCC3)O[C@@H]1CO2	.	.	.	.	.	0	.	.	.	.	.	.
Cc1cccc(C(=O)Nc2ccc(C(=O)N3CCCCC3C)cc2)c1 (stereo not drawn)	2	3	58	-2	17	19	.	.	.	.	.	.
c1ccc(Nc2cccc(Nc3ccccc3)n2)cc1	0	.	4	0	50	59*	0.97	?	1.7	-5	-27	-9
CCCNC(=O)N(C)C[C@H]1Oc2cc(C3=CCCC3)ccc2S(=O)(=O)N([C@@H](C)CO)C[C@@H]1C	.	.	.	.	.	2	.	.	.	.	.	.
COc1cc(OC)c2ccc(=O)oc2c1C(CCN1CCOCC1)c1ccc2c(c1)OCO2 (stereo not drawn)	1	-1	.	2	3	-4	.	.	.	.	.	.
CN(C(=O)C=Cc1ccco1)c1ccccc1	.	3	.	.	1	19	.	.	.	.	.	.
CCCNC(=O)C[C@H]1C[C@H]2c3cc(NC(=O)Nc4ccc(F)cc4)ccc3O[C@H]2[C@H](CO)O1	.	.	.	.	.	0	.	.	.	.	.	.
NNC(=O)c1nc2ccccc2s1	.	-1	.	.	.	68*	1.2	0.83	1.7	-5	-48	-10
Cc1cc(-c2nnc(-c3cccc(C(F)(F)F)c3)o2)no1	-8	19	36	-2	61	59*	1.2	0.85	1.6	3	-46	-9
COc1ccc(NC(=O)Nc2cccc3c2O[C@H](CN(C)Cc2ccc(C(F)(F)F)cc2)[C@@H](C)CN([C@@H](C)CO)C3=O)cc1	.	.	.	.	.	15	.	.	.	.	.	.
C[C@H](CO)N1C[C@H](C)[C@@H](CN(C)C(=O)Nc2cc(F)ccc2F)Oc2cc(-c3cccc(F)c3)ccc2S1(=O)=O	.	.	.	.	.	-5	.	.	.	.	.	.
Cc1nc(C)c(-c2csc(Nc3ccc(C(=O)O)c(O)c3)n2)s1	-5	1	19	-6	5	-2	.	.	.	.	.	.
Cc1ccc(C(=O)Nc2ccc(-c3csc(C)n3)cc2)cc1	-8	24	12	2	34	.	.	.	.	.	.	.
COC(=O)c1c(-c2cc(OC)cc(OC)c2)sc2ccc(OC)cc12	-5	7	.	-1	37	20	.	.	.	.	.	.
CCCC(=O)N1CCN(c2nc3ccc(Br)cc3s2)CC1	-4	0	31	-2	67	66*	0.96	0.89	1.4	-6	-14	-34
COc1cccc(NC(=O)N2CCN(c3cccc(C)c3C)CC2)c1	-1	0	0	0	.	72*	1.1	1	1.2	-3	13	-5
O=C1NC(=Nc2ccccc2)S/C1=C\c1cccn1-c1ccccc1	-7	.	26	-2	21	67*	2.6*	0.44*	11*	-10	14	-43
SMILES	APOBEC3G inh	Wnt bcat act	PHOSPHO1 block	A3A deaminase	MITF TRPM1 HTS	esBAF inh	esBAF Ring1 qPCR	esBAF Fgf4 qPCR	Bmi1 derepress	A549 tox SP	HepG2 cytotox SP	HEK293 tox SP
Cc1ccc(S(=O)(=O)Nc2ccc3c(c2)CC(=O)N([C@H](C)CO)C[C@H](C)[C@@H](CN(C)S(=O)(=O)c2ccc(F)cc2)O3)cc1	.	.	.	.	.	-1	.	.	.	.	.	.
CC(=O)Oc1ccc2cc(-c3ccccc3)c(=O)oc2c1	-6	15	20	-4	60	60*	1.3	0.89	1.6	-14	-7	3
C[C@@H]1CCCCO[C@@H](CN(C)C(=O)Nc2ccc(F)cc2)[C@H](C)CN([C@@H](C)CO)C(=O)c2cc(NC(=O)Nc3ccccc3)ccc2O1	.	.	.	.	.	10	.	.	.	.	.	.
O=C(CCNC(=O)c1ccc(Br)cc1)Nc1nccs1	-6	3	28	-6	4	.	.	.	.	.	.	.
Clc1ccc(OCc2nnc(-c3ccccc3Br)o2)cc1	-5	.	9	0	20	0	.	.	.	.	.	.
COc1cccc(-c2ccc3n(c2=O)C[C@@H]2[C@@H](CO)[C@H](C(=O)N(C)C)N(C(=O)C4CCCC4)[C@H]32)c1	.	.	.	.	.	1	.	.	.	.	.	.
Cc1ccc(OCc2cc(C(=O)NC(C)Cc3cccnc3)no2)cc1C (stereo not drawn)	-4	18	26	-3	63	72*	1.1	1	1.9	0	-12	-11
CCN(CC)S(=O)(=O)c1cccc(-c2cn3cc(C)ccc3n2)c1	-8	.	12	-6	68	65*	1.1	0.77*	2	0	-49	-15
Cc1nc2ccc(NC(=O)COc3ccccc3C)cc2s1	6	-1	-4	36	22	-8	.	.	.	.	.	.
Fc1ccc2nc(-c3ccccc3)ccc2c1	.	18	.	.	.	60*	1.1	0.82	1.7	-4	-58*	-6
COC(=O)c1ccc(CN2C(=O)c3ccccc3S2(=O)=O)cc1	-7	.	-33	1	16	10	.	.	.	.	.	.
